Compounds with a hit are over-represented: about 2.8% of the library has one in this group of screens.
NFkB binder: binds human NF-kappa-B p105 on microarray; calls only; P19838; Small molecule microarray, anti-His fluorescence binding; actives 1.3% (n = 17,000);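 active = spot fluorescence over background significantly raised, with a chance value under 7% in all four replicate spots of the compound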;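 also: probe protein is his-tagged human p50 processed subunit at 1 µg/ml; raw spot fluorescence signals with no normalization applied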
Target sequence (P19838 1-433 limits assumed): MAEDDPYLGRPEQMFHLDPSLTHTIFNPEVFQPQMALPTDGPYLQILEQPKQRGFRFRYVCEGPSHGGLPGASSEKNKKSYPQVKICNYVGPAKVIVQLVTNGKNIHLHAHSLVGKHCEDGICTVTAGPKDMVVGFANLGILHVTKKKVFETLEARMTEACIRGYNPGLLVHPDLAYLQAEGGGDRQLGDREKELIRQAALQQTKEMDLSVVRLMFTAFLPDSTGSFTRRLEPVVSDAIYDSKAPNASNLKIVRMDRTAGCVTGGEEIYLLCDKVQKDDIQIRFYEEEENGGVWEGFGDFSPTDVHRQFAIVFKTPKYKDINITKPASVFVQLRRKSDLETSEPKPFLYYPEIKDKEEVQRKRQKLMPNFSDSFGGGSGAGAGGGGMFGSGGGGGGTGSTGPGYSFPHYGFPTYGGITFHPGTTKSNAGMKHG
Myc binder: c-Myc (human) binding; P01106; calls only; actives 1.5% (n = 17,000); small molecule microarray, His-c-Myc binding, anti-His fluorescence;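 active = spot fluorescence over background with P-value below 7% in all four replicate spots, showing protein binding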;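 also: score is binary with 100 for all four spots passing and 0 otherwise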
p53 PUMA act: re-activators of the mutant p53 pathway; AID 624151; SW480 PUMA-promoter luciferase, p53 mutant reactivation; activation, % at 9.98 µM; actives 1.5% (n = 28,000); in the data active = activation above about 52%
mut p53 SMM: binders of human mutant p53. actives 0.4% (n = 17,000). calls only. AID 624136. small molecule microarray binding, anti-GST fluorescence;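 active = compounds whose four printed spots each glow above background more than chance allows, each with a p-value under 7%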
STAT3 binder: binds human STAT3 on microarray. P40763. Small molecule microarray, His-STAT3 binding, anti-His fluorescence. calls only. actives 0.2% (n = 17,000). AID 624138;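 active = compounds whose four printed spots each show fluorescence over background unusually high for their array block, chance value under 7%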
* = called active by the depositor; i = inactive; / = not tested or not shown; + = active, no number.

SMILES | NFkB binder | Myc binder | p53 PUMA act | mut p53 SMM | STAT3 binder
O=C1O[C@H](c2ccccc2)[C@H](c2ccccc2)N2[C@H]1[C@@H](C(=O)N1CCCCCCC1)[C@]1(C(=O)Nc3ccccc31)[C@H]2c1ccc(OCCO)cc1 | + | + | / | + | i
COc1cc2oc(-c3ccccc3)cc(=O)c2c(OC)c1OC | i | i | 16 | i | i
C[C@@H]1CN([C@H](C)CO)C(=O)Cc2cc(NC(=O)Nc3ccc(F)cc3)ccc2O[C@@H]1CN(C)CC1CC1 | i | i | 2 | i | i
C=CCOC(=O)C1=C[C@H](c2coc3ccccc3c2=O)C[C@H](OCc2ccc(CO)cc2)O1 | i | + | / | i | i
Cc1ccc(NC(=O)COc2ccc(Cl)cc2Br)c([N+](=O)[O-])c1 | / | / | 14 | / | /
COC(=O)c1ccc(NC(=O)CCn2nc(-c3ccccc3)c3ccccc3c2=O)cc1 | / | / | -3 | / | /
C/C=C1\C(O[C@@H]2O[C@H](CO[C@@H]3O[C@H](CO)[C@@H](O)[C@H](O)[C@H]3O)[C@@H](O)[C@H](O)[C@H]2O)OC=C(C(=O)OC)C1CC(=O)OCCc1ccc(O)cc1 (some centres not stated) | i | i | -7 | i | i
O=C(CSc1ccc2ccccc2n1)Nc1ccnc2ccccc12 | / | / | -30 | / | /
CS(=O)(=O)N(CC(=O)Nc1ccccc1C(=O)N1CCOCC1)c1cc(C(F)(F)F)ccc1Cl | / | / | -6 | / | /
Cc1c(C(=O)Nc2nnc(SC/C=C/c3ccccc3)s2)oc2ccccc12 | / | / | 54* | / | /
Cc1ccc(S(=O)(=O)NC(=O)CSc2nc3ccccc3s2)cc1 | i | + | -26 | i | i
COc1ccc(-c2nc3ccccc3s2)cc1NC(=O)COc1ccccc1[N+](=O)[O-] | / | / | 28 | / | /
COc1ccc(CN(C)C[C@H]2OCCCC[C@H](C)Oc3ccc(NC(=O)Nc4c(C)noc4C)cc3C(=O)N([C@H](C)CO)C[C@@H]2C)cc1 | i | + | 17 | i | i
Cn1nnnc1SCCNC/C=C/c1ccccc1 | i | + | 6 | i | i
COC(=O)c1cc(NC(=O)COc2ccc(I)cc2)cc(C(=O)OC)c1 | / | / | 7 | / | /
C[C@@H]1CCCCO[C@H](CN(C)C(=O)c2ccccc2)[C@@H](C)CN([C@H](C)CO)C(=O)c2cc(NC(=O)Nc3ccc4c(c3)OCO4)ccc2O1 | i | i | -1 | i | i
Cc1ccc(S(=O)(=O)N2CCC[C@H]2Cn2cc(CN3C(=O)COC[C@H]3c3ccccc3)nn2)cc1 | i | i | / | + | i
C[C@H]1CN([C@@H](C)CO)C(=O)c2cccc(NC(=O)Nc3ccc(C(F)(F)F)cc3)c2O[C@@H]1CN(C)C(=O)NC1CCCCC1 | i | i | -20 | i | +
Cc1ccc(-c2nc3ccccc3s2)cc1NC(=O)COc1ccccc1 | i | i | 54* | i | i
C=CCn1c(SCC(=O)O)nnc1-c1cccc(C)c1 | i | + | 9 | i | i
Cc1ccc(NC(=O)COc2ccc(Br)cc2Cl)c([N+](=O)[O-])c1 | / | / | 82* | / | /
COc1cc(NC(=O)COc2ccccc2OC)cc(OC)c1 | / | / | 1 | / | /
COc1ccc(C(=O)Nc2sc3c(c2C(N)=O)CCCC3)cc1OC | i | i | 76* | i | i
O=C(OCc1cccc(C(=O)c2ccccc2)c1)c1ccc(-c2nnc(-c3ccccc3)o2)cc1 | i | i | 71* | i | i
COC(=O)C(CC#Cc1ccc2c(c1)[C@]1(C(=O)N2)[C@H](C(=O)N2CCCCCCC2)[C@H]2C(=O)O[C@H](c3ccccc3)[C@H](c3ccccc3)N2[C@@H]1c1ccc(OCCO)cc1)C(=O)OC | i | i | / | + | i
SMILES | NFkB binder | Myc binder | p53 PUMA act | mut p53 SMM | STAT3 binder
CC(NC(=O)c1ccccc1)c1nc2ccccc2n1Cc1ccc(Cl)cc1Cl (configuration not stated) | i | i | -18 | i | i
Cc1ccc(NC(=O)COc2ccc(Cl)cc2C)c([N+](=O)[O-])c1 | / | / | 64* | / | /
CC(=O)Nc1nccc(-c2cc(-c3cccc(C(F)(F)F)c3)no2)n1 | / | / | 79* | / | /
COCC(C)NCc1ccc(OC)c(OC)c1OC (configuration not stated) | i | + | -8 | i | i
O=C1c2cccc3cccc(c23)C(=O)N1CCCSc1ncn[nH]1 | i | + | 45 | i | i
CC(=O)Nc1ccccc1NC(=O)COc1ccc(Cl)cc1Cl | / | / | 26 | / | /
O=C1c2cccc3cccc(c23)C(=O)N1CCCSc1n[nH]c(-c2ccc(F)cc2)n1 | / | / | 55* | / | /
C=CCOC(=O)[C@@H]1[C@H]2C(=O)O[C@H](c3ccccc3)[C@H](c3ccccc3)N2[C@H](c2ccc(OCCOC(=O)[C@@H]3C[C@@H]4C(=O)N[C@@H](CC(C)C)C(=O)N4[C@@H]3c3ccc(O)cc3)cc2)[C@@]12C(=O)Nc1ccc(I)cc12 | i | i | / | i | i
COc1ccc(C2CC(C(F)(F)F)n3ncc(C(=O)Nc4sc5c(c4C#N)CCC(C)C5)c3N2)cc1OC (configuration not stated) | i | i | -9 | i | i
C[C@H](CO)N1C[C@H](C)[C@H](CN(C)C(=O)c2ccccc2)OCCCC[C@H](C)Oc2ccc(NC(=O)Nc3ccc4c(c3)OCO4)cc2C1=O | i | + | -10 | + | i
Cc1ccc(S(=O)(=O)NCC(=O)Nc2ccc(I)cc2)cc1 | i | i | 2 | i | i
COc1ccc2cc(C(=O)NCc3ccco3)c(=O)oc2c1 | / | / | 74* | / | /
C[C@@H]1CN([C@H](C)CO)C(=O)c2cccc(NC(=O)Nc3ccc(C(F)(F)F)cc3)c2O[C@H]1CN(C)C(=O)NC1CCCCC1 | + | + | -16 | i | +
C[C@@H]1CCCCO[C@@H](CN(C)C(=O)C2CCCCC2)[C@@H](C)CN([C@H](C)CO)C(=O)c2cc(NS(=O)(=O)c3ccccc3)ccc2O1 | i | i | -7 | i | i
COc1ccc(C#Cc2ccc3c(c2)[C@]2(C(=O)N3)[C@H](c3ccc(OCCO)cc3)N3[C@H](c4ccccc4)[C@H](c4ccccc4)OC(=O)[C@H]3[C@@H]2C(=O)N2CCc3cc(OC)c(OC)cc3C2)cc1 | + | i | / | i | i
COc1ccc(C2OCC3C2CO[C@H]3c2ccc(OC)c(OC)c2)cc1OC (some centres not stated) | i | i | -11 | i | i
COc1ccc(OCC(=O)Nc2ccc3nn(-c4ccc(Cl)cc4)nc3c2)cc1 | / | / | 39 | / | /
Clc1ccc2ncnc(NCc3ccc4c(c3)OCO4)c2c1 | i | i | -53 | i | i
CC(C)NC(=O)N(C)C[C@H]1OCCCC[C@@H](C)Oc2ccc(NC(=O)Nc3ccc(F)cc3)cc2C(=O)N([C@H](C)CO)C[C@@H]1C | i | i | -4 | i | i
C=CCNC(=O)[C@@H]1[C@H]2C(=O)O[C@H](c3ccccc3)[C@H](c3ccccc3)N2[C@H](c2ccccc2OCCO)[C@@]12C(=O)Nc1ccc(C#Cc3ccc(OC)cc3)cc12 | + | i | / | i | i
O=C(CSc1ncccc1C(=O)O)c1cccc([N+](=O)[O-])c1 | i | + | -3 | i | i
Cc1cccc(NC(=O)CNS(=O)(=O)c2ccc(Br)cc2)c1C | / | / | -10 | / | /

Bioassay records from PubChem BioAssay.
